# Experimental data published in PubChem BioAssay AID1159580 (chemical genetic matrix, 2015).
# Where “and” joins values, the source holds several entries; their conditions need not be identical. Identical values can stand only once. The campaign covered roughly 5,500 compounds. About 2,000 (36%) were called active. About 18% were inconclusive and are not listed. The list shows a part of the results. Values without a mark were called inactive. Rule as the data show it: active = normalized growth mostly below about 0.91 (no sharp cut-off); inconclusive = no clear call, values can overlap the other calls; inactive = mostly above about 0.92.
# Assay: chemical genetic growth profiling, strain panel (AID 1159580);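 also: tested at 20 µM; growth read once vehicle control cultures reached saturation at 30 °C; 1 = growth at the plate median or of vehicle wells; lower values mean less growth of the strain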
# Details: S. cerevisiae deletion strains, growth OD
smiles,measurement,setting,value
CC(C)CCCC(C)[C@H]1CCC2C3CC=C4CC(=O)CC[C@]4(C)C3CC[C@@]21C (stereo not given in full),normalized growth,"locus YAL021C, strain ccr4, hits give low values",0.976
same,normalized growth,"locus YAL026C, strain drs2, hits give low values",0.985
same,normalized growth,"locus YAL030W, strain snc1, hits give low values",0.989
same,normalized growth,"locus YBL061C, strain skt5, hits give low values",1
same,normalized growth,"locus YBR009C, strain hhf1, hits give low values",1.04
same,normalized growth,"locus YBR021W, strain FUR4, hits give low values",0.962
same,normalized growth,"locus YBR023C, strain chs3, hits give low values",0.988
same,normalized growth,"locus YBR171W, strain sec66, hits give low values",0.992
same,normalized growth,"locus YBR229C, strain ROT2, hits give low values",0.961
same,normalized growth,"locus YBR231C, strain swc5, hits give low values",1.01
same,normalized growth,"locus YBR279W, strain paf1, hits give low values",1
same,normalized growth,"locus YCL011C, strain gbp2, hits give low values",0.986
same,normalized growth,"locus YCL016C, strain dcc1, hits give low values",1
same,normalized growth,"locus YCL029C, strain bik1, hits give low values",0.999
same,normalized growth,"locus YCL061C, strain MRC1, hits give low values",0.99
same,normalized growth,"locus YCL069W, strain vba3, hits give low values",0.994
same,normalized growth,"locus YCR088W, strain abp1, hits give low values",0.99
same,normalized growth,"locus YDL005C, strain med2, hits give low values",0.99
same,normalized growth,"locus YDL035C, strain GPR1, hits give low values",0.953
same,normalized growth,"locus YDL040C, strain nat1, hits give low values",0.975
same,normalized growth,"locus YDL074C, strain BRE1, hits give low values",0.937
same,normalized growth,"locus YDL101C, strain DUN1, hits give low values",0.971
same,normalized growth,"locus YDL185W, strain tfp1, hits give low values",0.982
same,normalized growth,"locus YDL192W, strain arf1, hits give low values",0.932
same,normalized growth,"locus YDR001C, strain nth1, hits give low values",0.99
same,normalized growth,"locus YDR069C, strain doa4, hits give low values",1
same,normalized growth,"locus YDR101C, strain arx1, hits give low values",1.03
same,normalized growth,"locus YDR137W, strain rgp1, hits give low values",0.895
same,normalized growth,"locus YDR150W, strain NUM1, hits give low values",0.978
same,normalized growth,"locus YDR159W, strain sac3, hits give low values",0.999
same,normalized growth,"locus YDR162C, strain NBP2, hits give low values",0.939
same,normalized growth,"locus YDR195W, strain ref2",1.03
same,normalized growth,"locus YDR297W, strain sur2, hits give low values",0.994
same,normalized growth,"locus YDR318W, strain mcm21, hits give low values",0.922
same,normalized growth,"locus YDR334W, strain swr1, hits give low values",0.968
same,normalized growth,"locus YDR335W, strain msn5, hits give low values",0.984
same,normalized growth,"locus YDR388W, hits give low values",0.964
same,normalized growth,"locus YDR392W, strain spt3, hits give low values",0.932
same,normalized growth,"locus YDR502C, strain sam2, hits give low values",0.947
same,normalized growth,"locus YEL003W, strain gim4, hits give low values",0.987
same,normalized growth,"locus YEL037C, strain rad23, hits give low values",0.986
same,normalized growth,"locus YEL061C, strain CIN8 (second series), hits give low values",0.991
same,normalized growth,"locus YEL061C, strain CIN8, hits give low values",0.988
same,normalized growth,"locus YER015W, strain faa2, hits give low values",0.992
same,normalized growth,"locus YER016W, strain bim1, hits give low values",0.987
same,normalized growth,"locus YER110C, hits give low values",0.98
same,normalized growth,"locus YER111C, strain swi4, hits give low values",0.997
same,normalized growth,"locus YER155C, strain BEM2 (second series), hits give low values",1.01
same,normalized growth,"locus YER155C, strain BEM2, hits give low values",1.01
same,normalized growth,"locus YER167W, strain BCK2, hits give low values",0.993
same,normalized growth,"locus YFR010W, strain ubp6, hits give low values",0.991
same,normalized growth,"locus YGL078C, strain dbp3, hits give low values",0.98
same,normalized growth,"locus YGL086W, strain mad1, hits give low values",0.997
same,normalized growth,"locus YGL167C, strain pmr1, hits give low values",0.996
same,normalized growth,"locus YGL173C, strain kem1, hits give low values",0.995
same,normalized growth,"locus YGL227W, strain vid30, hits give low values",0.995
same,normalized growth,"locus YGL240W, strain doc1, hits give low values",1.04
same,normalized growth,"locus YGL248W, strain PDE1, hits give low values",0.922
same,normalized growth,"locus YGL253W, strain hxk2, hits give low values",0.976
same,normalized growth,"locus YGR135W, strain pre9, hits give low values",0.942
same,normalized growth,"locus YGR252W, strain gcn5, hits give low values",0.839
same,normalized growth,"locus YHR013C, strain ard1, hits give low values",0.989
same,normalized growth,"locus YHR027C, strain rpn1, hits give low values",0.987
same,normalized growth,"locus YHR030C, strain SLT2, hits give low values",1 and 1.02
same,normalized growth,"locus YHR079C, strain IRE1 (second series), hits give low values",0.992
same,normalized growth,"locus YHR079C, strain IRE1, hits give low values",0.997
same,normalized growth,"locus YHR094C, strain hxt1, hits give low values",0.986
same,normalized growth,"locus YHR129C, strain ARP1, hits give low values",0.974
same,normalized growth,"locus YHR142W, strain chs7, hits give low values",0.903
same,normalized growth,"locus YHR200W, strain rpn10, hits give low values",0.958
same,normalized growth,"locus YIL066C, strain RNR3, hits give low values",0.952
same,normalized growth,"locus YIL073C, strain SPO22, hits give low values",0.936
same,normalized growth,"locus YIL125W, strain kgd1, hits give low values",0.987
same,normalized growth,"locus YIR030C, strain dcg1, hits give low values",0.979
same,normalized growth,"locus YJL092W, strain hpr5, hits give low values",0.978
same,normalized growth,"locus YJL095W, strain BCK1 (second series), hits give low values",0.989
same,normalized growth,"locus YJL095W, strain BCK1, hits give low values",0.83 and 1
same,normalized growth,"locus YJL115W, strain asf1, hits give low values",0.974
same,normalized growth,"locus YJL129C, strain trk1, hits give low values",0.935
same,normalized growth,"locus YJL134W, strain LCB3, hits give low values",0.982
same,normalized growth,"locus YJL154C, strain vps35, hits give low values",0.993
same,normalized growth,"locus YJL164C, strain tpk1, hits give low values",0.95
same,normalized growth,"locus YJL166W, strain qcr8, hits give low values",0.986
same,normalized growth,"locus YJL168C, strain set2, hits give low values",0.996
same,normalized growth,"locus YJL187C, strain SWE1 (second series), hits give low values",0.968
same,normalized growth,"locus YJL187C, strain SWE1, hits give low values",1
same,normalized growth,"locus YJR043C, strain POL32, hits give low values",0.958
same,normalized growth,"locus YJR066W, strain TOR1, hits give low values",0.928
same,normalized growth,"locus YJR075W, strain HOC1, hits give low values",0.968
same,normalized growth,"locus YKL009W, strain mrt4, hits give low values",0.943
same,normalized growth,"locus YKL068W, hits give low values",0.993
same,normalized growth,"locus YKL085W, strain MDH1 (second series), hits give low values",0.99
same,normalized growth,"locus YKL085W, strain MDH1, hits give low values",0.99
same,normalized growth,"locus YKL160W, strain elf1, hits give low values",0.965
same,normalized growth,"locus YKL190W, strain CNB1, hits give low values",0.984
same,normalized growth,"locus YKR001C, strain vps1, hits give low values",0.914
same,normalized growth,"locus YKR026C, strain gcn3, hits give low values",0.993
same,normalized growth,"locus YKR091W, strain srl3, hits give low values",0.994
same,normalized growth,"locus YLL001W, strain dnm1, hits give low values",0.988
same,normalized growth,"locus YLL026W, hits give low values",0.988
same,normalized growth,"locus YLL041C, strain sdh2, hits give low values",0.981
same,normalized growth,"locus YLR027C, strain aat2, hits give low values",0.981
same,normalized growth,"locus YLR039C, strain RIC1, hits give low values",0.696
same,normalized growth,"locus YLR058C, strain SHM2, hits give low values",0.967
same,normalized growth,"locus YLR102C, strain apc9, hits give low values",0.989
same,normalized growth,"locus YLR113W, strain HOG1, hits give low values",0.91
same,normalized growth,"locus YLR221C, strain rsa3, hits give low values",0.949
same,normalized growth,"locus YLR258W, strain gsy2, hits give low values",1.01
same,normalized growth,"locus YLR262C, strain YPT6 (second series), hits give low values",0.855 (active)
same,normalized growth,"locus YLR262C, strain YPT6, hits give low values",0.66
same,normalized growth,"locus YLR268W, strain sec22, hits give low values",0.974
same,normalized growth,"locus YLR320W, strain mms22, hits give low values",0.999
same,normalized growth,"locus YLR330W, strain CHS5, hits give low values",0.985
same,normalized growth,"locus YLR342W, strain FKS1 (second series), hits give low values",0.946
same,normalized growth,"locus YLR342W, strain FKS1, hits give low values",1.01
same,normalized growth,"locus YLR357W, strain rsc2, hits give low values",1.02
same,normalized growth,"locus YLR370C, strain arc18, hits give low values",0.99
same,normalized growth,"locus YLR371W, strain rom2, hits give low values",0.989
same,normalized growth,"locus YLR384C, strain iki3, hits give low values",0.995
same,normalized growth,"locus YLR418C, strain cdc73, hits give low values",0.753 (active)
same,normalized growth,"locus YML016C, strain PPZ1, hits give low values",0.996
same,normalized growth,"locus YML032C, strain rad52, hits give low values",0.91
same,normalized growth,"locus YML120C, strain ndi1, hits give low values",0.949
same,normalized growth,"locus YML124C, strain tub3, hits give low values",0.995
same,normalized growth,"locus YMR058W, strain fet3, hits give low values",0.981
same,normalized growth,"locus YMR078C, strain ctf18, hits give low values",0.981
same,normalized growth,"locus YMR125W, strain sto1, hits give low values",0.985
same,normalized growth,"locus YMR129W, hits give low values",1
same,normalized growth,"locus YMR205C, strain PFK2, hits give low values",1.03
same,normalized growth,"locus YMR223W, strain ubp8, hits give low values",0.925
same,normalized growth,"locus YMR231W, strain pep5, hits give low values",1
same,normalized growth,"locus YMR307W, strain GAS1, hits give low values",0.875
same,normalized growth,"locus YNL067W, strain RPL9B, hits give low values",0.987
same,normalized growth,"locus YNL071W, strain lat1, hits give low values",0.978
same,normalized growth,"locus YNL183C, strain NPR1, hits give low values",0.937
same,normalized growth,"locus YNL209W, strain ssb2, hits give low values",1
same,normalized growth,"locus YNL233W, strain BNI4, hits give low values",0.932
same,normalized growth,"locus YNL248C, strain rpa49, hits give low values",0.93
same,normalized growth,"locus YNL250W, strain rad50, hits give low values",0.965
same,normalized growth,"locus YNL271C, strain bni1, hits give low values",0.977
same,normalized growth,"locus YNL298W, strain CLA4, hits give low values",0.979
same,normalized growth,"locus YNL307C, strain MCK1, hits give low values",0.842 (active)
same,normalized growth,"locus YNL322C, strain KRE1 (second series), hits give low values",0.99
same,normalized growth,"locus YNL322C, strain KRE1, hits give low values",0.991
same,normalized growth,"locus YNR049C, strain mso1, hits give low values",0.986
same,normalized growth,"locus YNR052C, strain pop2, hits give low values",0.98
same,normalized growth,"locus YOL006C, strain TOP1, hits give low values",1.01
same,normalized growth,"locus YOL012C, strain htz1",1.02
same,normalized growth,"locus YOL147C, strain pex11, hits give low values",0.989
same,normalized growth,"locus YOR001W, strain rrp6, hits give low values",0.933
same,normalized growth,"locus YOR061W, strain CKA2, hits give low values",0.954
same,normalized growth,"locus YOR069W, strain VPS5, hits give low values",0.988
same,normalized growth,"locus YOR070C, strain gyp1, hits give low values",0.978
same,normalized growth,"locus YOR080W, strain dia2, hits give low values",0.996
same,normalized growth,"locus YOR083W, strain WHI5, hits give low values",0.944
same,normalized growth,"locus YOR106W, strain vam3, hits give low values",0.965
same,normalized growth,"locus YOR136W, strain idh2, hits give low values",0.993
same,normalized growth,"locus YOR144C, strain elg1, hits give low values",0.993
same,normalized growth,"locus YOR184W, strain ser1, hits give low values",0.945
same,normalized growth,"locus YOR231W, strain MKK1, hits give low values",0.965
same,normalized growth,"locus YOR265W, strain rbl2, hits give low values",0.986
same,normalized growth,"locus YOR270C, strain vph1, hits give low values",0.922
same,normalized growth,"locus YOR290C, strain snf2, hits give low values",0.959
same,normalized growth,"locus YOR316C, strain cot1, hits give low values",0.988
same,normalized growth,"locus YPL051W, strain arl3, hits give low values",0.956
same,normalized growth,"locus YPL078C, strain atp4, hits give low values",0.951
same,normalized growth,"locus YPL106C, strain sse1, hits give low values",1.03
same,normalized growth,"locus YPL240C, strain hsp82, hits give low values",0.989
same,normalized growth,"locus YPL241C, strain CIN2, hits give low values",0.995
same,normalized growth,"locus YPL256C, strain CLN2, hits give low values",1.01
same,normalized growth,"locus YPR119W, strain clb2, hits give low values",1
same,normalized growth,"locus YPR141C, strain kar3, hits give low values",0.988
same,normalized growth,"locus YPR163C, strain tif3, hits give low values",0.977
same,normalized growth,"locus YPR167C, strain met16, hits give low values",0.96
same,normalized growth,"strain wtn01, hits give low values",1.02
